# Screens: PubChem BioAssay, National Center for Advancing Translational Sciences (NCATS)
# D2 PAM-1: positive allosteric modulators of human D2 dopamine receptor. hit rate 0.34% among 340,000. potentiation, % at 10 µM. P14416. HEK293 T-REx D2, calcium flux, EC20 dopamine potentiation;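 active = potentiation over 3 SD above the plate norm, cut at about 30% in these data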; also: 0% is about no effect
# Target sequence (P14416 whole entry, looked up): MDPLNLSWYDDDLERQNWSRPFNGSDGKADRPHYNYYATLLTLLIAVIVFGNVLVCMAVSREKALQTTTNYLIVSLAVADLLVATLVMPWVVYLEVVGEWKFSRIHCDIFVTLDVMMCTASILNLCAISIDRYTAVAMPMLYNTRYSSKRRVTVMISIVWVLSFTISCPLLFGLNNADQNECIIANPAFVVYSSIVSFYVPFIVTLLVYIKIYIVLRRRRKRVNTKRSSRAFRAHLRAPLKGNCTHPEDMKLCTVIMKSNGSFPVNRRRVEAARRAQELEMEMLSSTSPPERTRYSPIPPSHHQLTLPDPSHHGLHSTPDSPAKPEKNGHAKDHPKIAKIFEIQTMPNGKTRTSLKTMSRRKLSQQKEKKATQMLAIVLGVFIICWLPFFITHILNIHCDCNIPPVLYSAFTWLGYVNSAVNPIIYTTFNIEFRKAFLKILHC
#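 Potentiation of an EC20 dopamine calcium response is measured in a force-coupled, tetracycline-inducible Hek293 Trex D2 line. Compound-only kinetic reads over 180 s flag agonists before dopamine addition.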
# D2 PAM-2: potentiates the human D2 dopamine receptor allosterically | P14416 | hit rate 0.23% among 360,000 | DiscoveRx D2 beta-arrestin cells, luminescence, 90 min; 100% = 57 uM dopamine signal | potentiation, % (test concentration not listed); in the data active = potentiation above about 50%
#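 D2 cells co-treated with compound plus 50 nM dopamine (EC20) for 90 min at 37 deg C to detect potentiation. Beta-arrestin recruitment was read as enzyme-fragment luminescence after 1 h at ambient temperature. Full response was set by 57 uM dopamine.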
# LDHA block: blocks human lactate dehydrogenase A. hit rate 0.15% among 480,000. AID 1347041. P00338. activity change, % (values are at about 110 or 230 µM). purified LDHA, NADH/diaphorase-resazurin fluorescence; active compounds read low; in the data active = activity change below about -30%;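 also: plate controls were DMSO wells for no effect and wells without enzyme for full effect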
#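 Human LDH5 (2 nM) was incubated with 0.06 mM NADH and 0.2 mM pyruvate for 5 min at room temperature in Tris pH 7.4. Remaining NADH was coupled through diaphorase/resazurin, and resorufin fluorescence was read at 0 and 20 min.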
# D2 ag-1: agonists of human D2 dopamine receptor; HEK293 T-REx D2 cells, calcium flux agonist mode; activation, % at 2 µM; hit rate 0.53% among 340,000;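 active = activation over 3 SD above normal in the single-dose calcium agonist read, cut at about 30% in these data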; also: 0% is about no effect
#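 In this primary screen, compounds producing a positive calcium signal within 180 s of addition to tetracycline-induced, force-coupled HEK293 Trex D2 cells are flagged; cells are dye-loaded with a no-wash calcium kit beforehand.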
# D2 antag: antagonists of human D2 dopamine receptor; HEK293 TREx D2 cells, calcium flux, dopamine EC80; inhibition, % at 10 µM; P14416; AID 485344; hit rate 2% among 340,000; in the data active = inhibition above about 30%; inactive = below that, where a call was filed; also: 0% is about no effect
#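 HEK293 T-REx D2 cells, tet-induced, calcium dye no-wash. Cpd pintool add, 180 s kinetic, then EC80 DA, 180 s kinetic. Ca flux read.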
# D2 ag-2: agonists of human D2 dopamine receptor (beta-arrestin); P14416; DiscoveRx PathHunter D2 beta-arrestin, luminescence, 90 min; 100% = 57 uM dopamine signal; hit rate 0.084% among 360,000; activation, % (no concentration beside the values); in the data active = activation above about 40%
#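 Agonist mode: compounds alone added to overnight-plated D2 PathHunter cells for 90 min at 37 C, with 57 uM final dopamine (EC100) defining full response. Beta-arrestin recruitment detected by chemiluminescent reagent, read after 1 h at ambient temperature.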
# * marks the source's active call; other numbers are inactive results; ? = inconclusive; . = no result shown. In the library only some 2.1% were active in any assay of this set; here they are far more common.
SMILES,D2 PAM-1,D2 PAM-2,LDHA block,D2 ag-1,D2 antag,D2 ag-2
CCC1ON(c2ccccc2)C2c3nc4ccccc4n3CC12 (stereo not given),15,-8,4,0,36*,0
O=[N+]([O-])c1c(Nc2ccc(O)cc2)cc(Cl)c2nonc12,-4,-68,2,7,37*,0
CC(C)c1nnc(NC(=O)CS(=O)(=O)Cc2ccccc2)s1,4,4,-2,0,55*,5
CCOC(=O)c1c(NC(=O)OC)sc(C(=O)N(C)C)c1C,-5,14,2,0,69*,4
CN(C)NC(=S)Nc1cccc(Cl)c1,2,-2,-11,1,45*,3
COC(=O)c1ccc(NC(=O)CNCc2ccncc2)cc1,12,-5,-30*,1,-12,-1
CC(C)NC(=O)/C(C#N)=C\c1cccc(/C=C(/C#N)C(=O)NC(C)C)c1,.,.,-4,.,.,.
COc1ccc(S(=O)(=O)N2CCN(c3ccccc3)CC2)cc1OC,.,7,-3,.,.,2
OCCN(Cc1ccccc1)Cc1ccccc1O,-8,-5,-20,1,-6,0
COc1ccc(NC(=O)CSc2nc(-c3ccc(C)cc3)cc(C(F)(F)F)c2C#N)cc1,31*,-4,-7,.,.,0
CCOC(=O)c1c(NC(=O)C[n+]2ccccc2)sc2c1CCCC2,-22,-39,-2,0,46*,-4
Clc1ccc(OCCCN2CCc3ccccc3C2)c(Br)c1,-24,-68,-3,-1,64*,-3
Cc1ccc(C2c3c(-c4cc(C)cc(C)c4O)n[nH]c3C(=O)N2CCCO)cc1 (stereo not given),.,.,7,.,.,.
Cc1[nH]c(=O)c(C#N)cc1-c1csc(-c2ccccc2)n1,-4,-24,0,1,39*,-2
COc1ccc(C(=O)N2N=C(c3ccco3)CC2c2ccc3nccnc3c2)cc1 (stereo not given),.,.,-9,.,.,.
COCCSc1ccccc1C(=O)NCCCn1ccnc1,4,-8,0,0,39*,-1
Nc1nn(S(=O)(=O)c2ccccc2)cc1-c1ccc([N+](=O)[O-])cc1,10,74*,-4,0,-4,?
COc1ccccc1OC(C(=O)NC1CC1)c1ccccc1 (stereo not given),.,.,-30*,.,.,.
Cc1cc(OCCN2CCN(S(=O)(=O)c3ccccc3F)CC2)ccc1C(C)C,66*,-21,2,1,-6,-2
O=C(NCCOc1ccccc1F)c1cccc(S(=O)(=O)N2CCN(c3ccccc3)CC2)c1,5,29,1,2,35*,3
O=C(Nc1ccc(NC(=O)c2cccs2)cc1)c1cccnc1,-5,-3,-1,-3,7,-5
C[C@@H](CN1C2=NC[C@H](C)N2C[C@H]1Cc1ccc(O)cc1)NC(=O)CCC1CCCCC1,-18,-33,-8,0,52*,-4
N/C(=N\OC(=O)c1cccs1)c1ccccc1,-2,?,-6,0,-8,11
O=C1CC(=C(c2ccccc2)c2ccccc2)C(=O)N1CCCN1CCN(c2cccc(Cl)c2)CC1,-6,-20,-1,-1,11,3
O=C1CCCc2c1cc(C(=O)Nc1ccc(Br)cn1)c(=O)n2-c1ccccc1,-3,55*,25,4,10,11
COc1ccc(-c2nc(CSCC(=O)NC(C)c3ccccc3)c(C)o2)cc1OC (stereo not given),.,.,6,.,.,.
Nc1nc(N2CCOCC2)nc2c1C(C(=O)Nc1ccc(Br)cc1)CC(=O)N2 (stereo not given),.,.,-8,.,.,.
Cc1ccc(CNC(=O)c2sccc2C)cn1,.,.,9,.,.,.
O=C(CCN1CCCCCC1)Nc1cccc(F)c1,-20,-18,-9,0,-7,-3
O=C(C=Cc1ccccc1)c1cccs1,.,-26,-6,.,.,-1
